High-throughput results: PubChem BioAssay, Center for Chemical Genomics, University of Michigan
The sample as a whole holds a higher share of hits than the screen did.
Dicer inh: inhibitors of human Dicer processing of pre-microRNA; Q9UPY3; cat-ELCCA pre-miR-21 Dicer processing, chemiluminescence; hits give high values; z-score at 25 µM; 47,000 compounds, 6% hits; AID 1347074; in the data active means z-score above about 3, passing the limit was not always enough;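 further: plate controls were vehicle for no effect and no enzyme for full effect; higher signal means more uncleaved substrate so more Dicer inhibition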
* = called active by the depositor.

SMILES	Dicer inh
COc1cc(C2NC(=O)c3c(sc4c3CCCC4)N2)cc(OC)c1OC (centres undefined)	-0.42
COc1cc(C2Nc3ccc(C(=O)c4ccccc4)cc3NC3=C2C(=O)CC(C)(C)C3)ccc1O (centres undefined)	0.14
COc1cc2cc(OC(=O)c3ccc([N+](=O)[O-])cc3)nc(C)c2cc1OC	0.99
c1ccc2oc(CCCc3nc4ccccc4o3)nc2c1	5.5*
COc1ccccc1Oc1ccc(NC(=O)c2cc3cc(Br)ccc3o2)cn1	2.3
O=c1oc2ccccc2n1Cc1cccc(Cl)c1	0.02
COc1ccc(CCNc2ccc(C(F)(F)F)cc2N)cc1OC	-0.16
O=C1CSC2(C(=O)Nc3ccccc32)N1c1ccccc1 (centres undefined)	-0.52
O=c1[nH]c2ccc(S(=O)(=O)NC3CCCCC3)cc2[nH]1	4.7*
CCc1ccc(N=C(N)N=C(N)N)cc1	0.41
Oc1ccc2ccccc2c1C1Nc2cccc3cccc1c23 (centres undefined)	-2.6
CCOC(=O)c1cc(C)nc(Sc2ccccc2NC(=O)c2cccc(C(F)(F)F)c2)c1C#N	-2.1
Cc1nc(N2C(=O)c3oc4ccccc4c(=O)c3C2c2ccc(Cl)cc2)sc1C (centres undefined)	-0.33
COc1ccc(OC(=O)c2cc3ccccc3o2)cc1	4.7*
N#Cc1c2c(c(Nc3ccc(Cl)cc3)n3c1nc1ccccc13)CCC2	-1.5
Cc1nnc(NC(=O)C2c3ccccc3Oc3ccccc32)s1	4.9*
CCOC(=O)/C(C#N)=C/N1CCC(C(c2ccccc2)c2ccccc2)CC1	-0.16
COc1ccc(-c2nc(-c3ccccc3)no2)cc1OC	-0.64
CN1c2ccccc2C(=O)/C(=N\Nc2ccccc2C(F)(F)F)S1(=O)=O	1.6
CCCNC(=O)c1nn2c(c1Br)NC(c1cccs1)CC2C(F)(F)F (centres undefined)	-0.29
O=C(CSc1nc2ccccc2[nH]1)Nc1ncccn1	0.74
COC(=O)c1csc(S(=O)(=O)NC2CCCCNC2=O)c1OC (centres undefined)	4*
Cc1cc(C)c2c(=O)c(/C=C3/SC(=S)N(c4ccc(F)cc4)C3=O)coc2c1	5.5*
C#CCOC(=O)CCCN1C(=O)c2cccc3cccc(c23)C1=O	-1.5
CCCCC1(COC(=O)Nc2cccc(Cl)c2)C(=O)N(c2ccccc2)N(c2ccccc2)C1=O	1.8
SMILES	Dicer inh
COc1ccc(-c2cc(OC(=O)c3ccc(Cl)cc3)c3c(C)oc(C)c3c(=O)c2)cc1	1.7
CC(=O)c1cc([N+](=O)[O-])c(Nc2ccc(Cl)cc2)s1	4.8*
O=C(O/N=C(\Cn1nnc(N2CCCCC2)n1)c1ccc(Cl)cc1)c1ccc(Cl)cc1Cl	0.72
C/C(=N\O)C(C)(C)Nc1cc(C(F)(F)F)cc(C(F)(F)F)c1	-2
CC(C)S(=O)(=O)C/C(N)=N/OCc1ccc(Cl)cc1	-0.68
COc1cccc(NC2=C(C#N)C(=O)NC(c3ccc([N+](=O)[O-])cc3)S2)c1 (centres undefined)	1.3
Cc1ccc2nc(-c3cc4ccccc4o3)oc(=O)c2c1	-0.92
COc1ccc(C(Nc2cc(C)ccn2)c2ccc3ccc(C)nc3c2O)cc1 (centres undefined)	1.4
O=C(CSc1nc2ccccc2s1)N1CCc2c([nH]c3ccccc23)C1C(F)(F)F (centres undefined)	-1.8
CCOC(=O)C1C(c2ccccc2)C(C(=O)OCC)S(=O)(=O)CS1(=O)=O (centres undefined)	1.2
COc1ccc(O)c(C2=NN3C(C2)c2cccc(OC)c2OC3c2cccc(F)c2)c1 (centres undefined)	1.7
Clc1ccc(Nc2nc(-c3cc(-c4ccccc4)no3)cs2)cc1	0.96
CCc1cc(C(=O)c2ccc(OC)cc2)c(NC(=O)Nc2ccc(F)cc2)s1	0.31
Cc1cc(N=CNOC(=O)c2nn(-c3ccccc3)nc2C)no1	-0.95
NC1=NC(c2cccs2)n2c(nc3ccccc32)N1 (centres undefined)	0.63
O=C(Nc1ccc(O)cc1)c1cc2n(n1)C(C(F)(F)F)CC(c1ccco1)N2 (centres undefined)	1.2
Clc1nc(NCCN2CCOCC2)nc(N2CCC(Cc3ccccc3)CC2)n1	0.1
CCOC(=O)C1=C(C)NC2=C(C(=O)CCC2)C1c1cc2c(cc1Cl)OCO2 (centres undefined)	0.09
Cn1c(CN2CCN(c3ccc(Cl)cc3)CC2)nc2ccccc21	6.1*
CCOC(=O)c1c(NC(=O)COC(=O)CN2C(=O)C(=O)c3ccccc32)sc2c1CCCC2	0.72
CC(C)Cn1c(C(C)O)nc2ccccc21 (centres undefined)	-0.35
c1ccc(CCN2CN(CCCN3CCOCC3)c3nc4ccccc4n3C2)cc1	-1.4
Cc1ccc(-n2c(=O)[nH]c3c(sc4nc(C)cc(C)c43)c2=O)cc1	3.4*
CCCCN1CC(C(=O)OCC)=C(O)C1=O	-0.89
CCOC(=O)c1c(N(C)S(C)(=O)=O)sc(C)c1C	3.6*
SMILES	Dicer inh
CC1(C)NC(=O)N(CC(O)COc2ccccc2)C1=O (centres undefined)	-1.3
Cc1ccc2nc(CCCC(=O)O)[nH]c2c1	3.6*
CC(C)(C)c1ccc(OCc2nnc(N)s2)cc1	4*
O=C(CC1(O)C(=O)Nc2ccc(Cl)cc21)c1ccccc1 (centres undefined)	3
N#Cc1nc(-c2ccc(C(F)(F)F)cc2)oc1N	0.77
CN(C)CC1CCc2c(c3ccccc3n2C)C1=O (centres undefined)	1.8
COc1ccc(CCN2C(=O)CSC2=Nc2ccc(Cl)cc2C)cc1OC	2.3
COC(=O)c1sc(SC)c(C#N)c1-c1ccccc1Cl	-3.5
Cc1nnc2n1NC(c1ccc(Cl)cc1)C(C(=O)NCC1CCCO1)S2 (centres undefined)	2.4
CSc1c(C#N)c(-c2cccs2)nn1C(=O)C(C)(C)C	-2.6
CCn1c(NCc2ccccn2)nc2ccccc21	0.67
COC(=O)CS(=O)(=O)c1ccc(C(F)(F)F)cn1	3.4*
Cc1cc(C)c(CSC2=NCCN2)c(C)c1CSC1=NCCN1	-3.8
COc1ccc(C2/C(=C(\O)c3ccccc3)C(=O)C(=O)N2CCN(C)C)cc1 (centres undefined)	26
Cc1ccc(C)n1-c1cc([N+](=O)[O-])ccc1N1CCN(S(=O)(=O)c2cn(C)cn2)CC1	4.8*
CCOC(=O)c1c(N/N=C/c2cccc(Cl)c2)n[nH]c1C	-0.21
CN(C)/C=N/NC(=O)Cn1nnc(-c2ccc(C(F)(F)F)cc2)n1	-1
Cn1c(=O)c2c(nc(NCCO)n2CC(O)COc2ccccc2)n(C)c1=O (centres undefined)	-1.6
Cc1ccc2c(=O)c(C(=O)c3ccccc3Cl)coc2c1	3.8*
CCCc1cc(C(=O)Nc2ccc(N(CC)CC)cc2)nn1-c1ccccc1	4.4*
Nc1nc2c(c(C(F)(F)F)n1)CCCC2	1.5
CC1(C)Cc2c(sc3ncn4nc(-c5cccnc5)nc4c23)C(C)(C)N1	-0.21
O=C(Nc1nnc(COc2ccc(Cl)cc2)s1)c1ccco1	4*
O=C1CCCC(=O)C1C(c1ccc(-c2cc(C(F)(F)F)ccc2Cl)o1)C1C(=O)CCCC1=O	0.05
CCn1cc(C(=O)N/N=C/c2ccc(Cl)cc2)c(=O)c2cc(C(F)(F)F)ccc21	-0.93
SMILES	Dicer inh
O=C(O)CCCNC1=NCCS1	-1.5
N#Cc1cnn(-c2ccc(Cl)cc2Cl)c1N	-0.38
Cc1nn(-c2ccccc2)cc1/C=N/NC(=O)Cn1nc2n(c1=O)-c1ccccc1SC2	1.4
O=C(Oc1cc2ccccc2cc1C(=O)O)c1cccc(Cl)c1	-1.2
Clc1ccc2c(c1)N=C(N1CCNCC1)c1ccccc1N2	4*
N#Cc1c(C(F)(F)F)cc(-c2ccccc2)nc1SCC(N)=O	0.19
Cc1ccc(S(=O)(=O)Oc2ccc(/C=C3\NC(=O)NC3=O)cc2)cc1	-0.5
O=C1CC(c2ccccc2)CC2=C1C(c1cccs1)Nc1ccccc1N2 (centres undefined)	-0.49
C=CCN1C(=O)C2(/C(=C(/O)c3ccc(C)c(F)c3)C(=O)C(=O)N2CCOC)c2ccccc21 (centres undefined)	-0.51
C=CCSc1nnc2sc3ccccc3n12	0.61
